# FAK inh: inhibitors of human focal adhesion kinase. biochemical FAK kinase activity assay. Q05397. inhibition, %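 (tested at 7 µM)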. hit rate 0.84% among 97,000. AID 727; in the data active = inhibition above about 19%;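 note: 0% = DMSO and 100% = reference compound high control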
# Target sequence (Q05397 whole entry, looked up): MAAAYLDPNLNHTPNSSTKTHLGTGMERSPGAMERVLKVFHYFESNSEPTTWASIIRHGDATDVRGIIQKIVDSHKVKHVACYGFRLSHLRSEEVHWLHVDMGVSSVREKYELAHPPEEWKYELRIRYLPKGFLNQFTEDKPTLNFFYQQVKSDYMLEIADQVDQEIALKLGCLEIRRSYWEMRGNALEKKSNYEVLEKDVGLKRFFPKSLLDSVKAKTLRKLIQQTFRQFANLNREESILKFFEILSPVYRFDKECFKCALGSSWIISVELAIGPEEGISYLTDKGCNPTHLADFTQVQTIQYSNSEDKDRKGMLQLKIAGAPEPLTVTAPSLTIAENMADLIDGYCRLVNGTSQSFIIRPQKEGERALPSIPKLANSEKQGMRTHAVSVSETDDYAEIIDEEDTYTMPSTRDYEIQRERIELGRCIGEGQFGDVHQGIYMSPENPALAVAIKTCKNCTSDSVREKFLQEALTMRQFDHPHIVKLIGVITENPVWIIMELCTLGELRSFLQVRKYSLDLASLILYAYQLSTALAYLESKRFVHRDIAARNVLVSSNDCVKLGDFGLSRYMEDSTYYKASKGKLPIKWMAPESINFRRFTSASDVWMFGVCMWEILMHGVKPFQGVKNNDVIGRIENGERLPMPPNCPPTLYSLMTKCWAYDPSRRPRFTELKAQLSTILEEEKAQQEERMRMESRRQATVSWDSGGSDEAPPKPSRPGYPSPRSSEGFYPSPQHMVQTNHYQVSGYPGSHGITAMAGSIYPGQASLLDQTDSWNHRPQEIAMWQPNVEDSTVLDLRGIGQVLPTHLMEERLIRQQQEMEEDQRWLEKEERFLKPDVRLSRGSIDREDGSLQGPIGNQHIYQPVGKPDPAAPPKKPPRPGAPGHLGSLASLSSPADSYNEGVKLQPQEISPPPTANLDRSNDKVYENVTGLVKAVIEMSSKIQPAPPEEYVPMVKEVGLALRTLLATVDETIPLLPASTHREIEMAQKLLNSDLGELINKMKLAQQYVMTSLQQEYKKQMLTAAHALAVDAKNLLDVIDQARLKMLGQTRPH
# Candida biofilm: kills Candida albicans biofilms. hit rate 0.14% among 85,000. inhibition, % at 6 µM. C. albicans biofilm + clotrimazole, Alamar Blue;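 active = inhibition above 20%; inactive = inhibition below 20%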;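 note: preformed 24 hr biofilms exposed to compound for 48 hr; 0% = biofilm without compound and 100% = blank killed by clotrimazole plus chlorhexidine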
# ERa SRC1 pot: ER-alpha (human) coactivator binding potentiation; coactivator binding (% of control), % at 25.6 µM; hit rate 1.3% among 86,000; TR-FRET ERalpha-LBD/SRC-Cy5 coactivator binding, 2 h; 100 = basal binding, no effect; in the data active = activity above about 200%;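 note: binding measured in presence of low estradiol as agonist stimulus; 0% = peptide alone without receptor and 100% = receptor with peptide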
# ERa coact inh: blocks coactivator binding to human estrogen receptor alpha; P03372; hit rate 1.7% among 86,000; TR-FRET ER-alpha LBD / SRC-1 peptide, estradiol-bound; inhibition, % at 25.6 µM; AID 629; in the data active = inhibition above about 50%;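 note: 0% = receptor plus peptide control and 100% = peptide only without receptor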
# Smad3 inh: Smad3 (human) transcription factor binding inhibition; inhibition, % at 25 µM; hit rate 0.29% among 88,000; TR-FRET Smad3/Dy647-FoxH1 peptide binding, europium anti-His;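 active = compounds that reduce the energy-transfer binding signal between the protein and its labelled peptide by more than half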;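 note: 0% = Smad3 plus labelled peptide maximal FRET and 100% = peptide-only background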
# ERb SRC1 inh: blocks coactivator binding to human estrogen receptor beta; TR-FRET ER-beta LBD / SRC1-Cy5 peptide binding; receptor agonist-loaded with 1 µM estradiol; hit rate 1.3% among 86,000; Q92731; inhibition, % at 25.6 µM;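 active = compounds whose percent inhibition of the receptor-coactivator binding signal exceeds about 50% in the single-dose screen, limit read from the data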;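 note: 0% = receptor plus peptide wells without compound and 100% = peptide-only wells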
# Active calls of the source: *; nt = not tested or not shown; [ ] = another dose, or the depositor's remark. This is a sample that favours compounds with a hit; in the whole collection about 3.3% have one here.
SMILES,FAK inh,Candida biofilm,ERa SRC1 pot,ERa coact inh,Smad3 inh,ERb SRC1 inh
O=C(Nc1ccccc1-c1nc2ccccc2o1)c1ccc2c(c1)OCCO2,1,-1,217*[fluorescence artefact?],50,-2,28
CCN(CC)C(=O)C(=O)N/N=C/c1ccc(Br)cc1,-3,nt,nt,nt,nt,nt
Cn1c(=O)c2c(nc(Cc3ccccc3)n2CC(=O)O)n(C)c1=O,nt,nt,nt,nt,-9,nt
O=C(C1Cc2ccccc2CN1S(=O)(=O)c1ccc(F)cc1)N1CCCCCC1 (centres undefined),1,4,102,6,77*[fluorescence artefact?],-1
COc1cccc(-c2[nH]nc3c2C(c2ccoc2)C(C#N)=C(N)O3)c1 (centres undefined),3,6,65,50,2,58*
Cc1ccc2[nH]c3c(=O)n(CCC4=CCCCC4)cnc3c2c1,7,-1,335*[fluorescence artefact?],13,-7,16
O=C(CSc1nn(-c2ccc(F)cc2)c(=S)s1)NC(=O)NCc1ccco1,3,-1,72,67*[fluorescence artefact?],-1,47
O=C(NNC(=O)c1ccc(SCC2CCCO2)c([N+](=O)[O-])c1)c1ccc(Cl)c([N+](=O)[O-])c1 (centres undefined),1,3,62,51*,13,18
CCCCOC(=O)CSc1nc(N)c(C#N)c(-c2ccc(OC)cc2)c1C#N,-4,4,240*[fluorescence artefact?],61*[fluorescence artefact?],3,41
N#C/C(=C\c1c(N2CCC(C(N)=O)CC2)nc2ccccn2c1=O)S(=O)(=O)c1ccccc1,-6,1,94,23,-10,53*
CC(C)Cn1cnc2c(c1=O)c1nc3ccccc3nc1n2Cc1ccc2c(c1)OCO2,nt,2,127,9,13,-1
COc1ccc(S(=O)(=O)Cc2ccc(C(=O)N3CCN(Cc4ccccc4)CC3)o2)cc1,nt,4,139,-5,6,1
O=C(CSc1oc(-c2ccc(F)cc2)nc1S(=O)(=O)c1ccc(F)cc1)NCC1CCCO1 (centres undefined),-2,8,86,15,-1,16
CN1CCCCc2c1[nH]c1ccccc1c2=O,0,7,83,-4,0,-3
NNC(=O)c1ccc(OCc2nc3ccccc3[nH]2)cc1,nt,nt,nt,nt,7,nt
CCN(CC)S(=O)(=O)c1ccc(C(=O)NCc2cccs2)cc1,0,nt,nt,nt,nt,nt
CC1Cc2ccccc2N1C(=O)CSc1nnc(-c2ccc(S(=O)(=O)N3CCCC3)cc2)o1 (centres undefined),2,7,374*,7,2,13
O=C(CSc1nc2ccccc2o1)NC(=O)NCc1ccco1,0,9,96,30,5,32
CC(C)(Oc1ccc(-c2cccc3ccccc23)cc1)C(=O)O,nt,nt,nt,nt,30,nt
O/N=C/c1cc(Cl)ccc1OCc1cccc2ccccc12,1,nt,nt,nt,nt,nt
C/C(N)=C(/C#N)C(=O)CSc1nnc(Nc2c(C)cccc2C)s1,nt,5,16,87*[fluorescence artefact?],-3,93*[fluorescence artefact?]
O=C(C(Cc1ccccc1)n1cccc1)N1CCCCC1 (centres undefined),-4,-19,116,-2,11,-4
CCOc1ccc(C(C)=O)cc1COc1ccc(-n2cnnn2)cc1,nt,6,53,55*[fluorescence artefact?],-3,23
CCCCC(CC)Cn1c(N)c(C#N)c2nc3ccccc3nc21 (centres undefined),-3,nt,nt,nt,nt,nt
CCOC(=O)c1c(N)sc(C(O)(C(F)(F)F)C(F)(F)F)c1-c1ccccc1,2,82*,41,-2,10,-2
O=C(O)C1Nc2c(C(=O)N3CCOCC3)cccc2C2C=CCC12 (centres undefined),2,5,20,70*,30,82*
COc1ccc(CNC(=O)C(c2ccncc2)N(C(=O)Cc2cccs2)c2ccc(C)cc2)cc1 (centres undefined),-7,nt,nt,nt,nt,nt
COC(=O)COc1ccc(S(=O)(=O)Nc2ccc3c(c2)OCO3)cc1,-1,8,57,67*,-5,22

# High-throughput results deposited in PubChem BioAssay by several laboratories.
